This passage reports composite z-score, composite Z-score and z-score results from PubChem BioAssay.

The target in one experiment is Albumin (Bos taurus) (UniProt P02769). In words: bovine serum albumin binders on microarray, profiling panel, artefact control for SMM control protein annotation, biochemical, small-molecule microarray, Alexa647 label, 635/667 nm fluorescence (AID 1118).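 Further: score merges 667 nm emission intensity and signal-to-noise per printed compound spot.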 The note with it: BSA-A647 binding, fluorescence 635 nm, higher = more signal.
Experiment [1] in a line: small-molecule microarray binders of probe aXIP, primary screen, biochemical, NeuroSMM set, 635/667 nm fluorescence (AID 1119).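 Further: probe is the protein aXip251-270 applied at 1 µg/mL to compound-printed slides; binding of probe to printed compounds measured as 667 nm fluorescence plus signal to noise.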 The note with it: higher = more signal, called active from +8 up or from −8 down.
The nature of experiment [2]: small-molecule binders of probe aNOTCH3, primary screen, biochemical, small-molecule microarray, 635/667 nm fluorescence (AID 1120).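 Further: probe is a biotin-tagged antibody raised against NOTCH3 rather than NOTCH3 protein; score merges spot fluorescence near 667 nm with spot signal to noise.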 The note with it: higher = more signal.
A short description of experiment [3]: small-molecule binders of probe aNOTCH2, primary screen, biochemical, small-molecule microarray, 635/667 nm fluorescence (AID 1121).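 Further: score merges feature fluorescence read at 667 nm with its signal to noise.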 The following applies: higher = more signal.
Experiment [4] concerns the target Carbonic anhydrase 2 (Homo sapiens) (UniProt P00918). In words: CAII small-molecule binders, profiling panel, biochemical, small-molecule microarray, Alexa647-labelled CAII (AID 1122). The following applies: CAII-A647 binding fluorescence, higher = more signal.
Experiment [5] can be described thus: COS7 lysate on small-molecule microarray, probe aHis, 635 nm (AID 1123).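 Further: z-score combines 667nm fluorescence intensity with signal-to-noise per printed compound spot.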 The note with it: COS7 cell lysate, fluorescence, higher = more signal.
Experiment [6] in a line: compound binding in COS7 lysate, probe aLAP1, primary screen, cell lysate, small-molecule microarray (AID 1124).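 Further: lysate comes from COS7 cells expressing LAP1 and is applied at 0.3 µg/mL; score merges spot fluorescence near 667 nm with signal-to-noise over triplicate slides.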 The following applies: probe aLAP1, fluorescence, higher = more signal.
For a further experiment, the system named is Sam68 (KHDRBS1). In words: Sam68 small-molecule binders, primary screen, biochemical, small-molecule microarray, 635 nm fluorescence (AID 1125).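 Further: score merges 667 nm channel intensity with signal to noise over triplicate slides.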 The note with it: small-molecule microarray binding, higher = more signal.
Experiment [7] has as its system Chordin-like protein 2 (CHRDL2). Put plainly: CHRDL2 small-molecule binders, primary screen, biochemical, small-molecule microarray, 635 nm fluorescence (AID 1126).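 Further: printed compound slides probed with Chrdl2 protein at 4 µg/mL for 1 h at 4 C; score merges 667 nm emission intensity with signal to noise over three replicate slides.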 The note with it: small-molecule microarray binding, fluorescence 635 nm; higher = more signal.
Experiment [8] deals with Concanavalin-A (Canavalia ensiformis) (UniProt P02866). Put plainly: ConA small-molecule binders, primary screen, artefact control for SMM control protein annotation, biochemical, small-molecule microarray, Alexa647 label, 635 nm (AID 1127).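 Further: z combines 667 nm emission intensity with signal-to-noise across three replicate slides.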 The note with it: ConA-A647 binding fluorescence, higher = more signal.
Experiment [9] in a line: anti-His antibody binders, primary screen, artefact control for SMM control protein annotation, biochemical, small-molecule microarray, 635 nm fluorescence (AID 1128).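 Further: score merges feature fluorescence with signal-to-noise for each printed compound spot.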 The note with it: anti-His Alexa647 antibody binding, higher = more signal.
Experiment [10] deals with Human papillomavirus type 1a E7 protein (residues 1-88). Put plainly: HPV1a E7 small-molecule binders, primary screen, biochemical, small-molecule microarray, residues 1-88, 635 nm (AID 1129). The note with it: small-molecule microarray binding, fluorescence 635 nm; higher = more signal.
Experiment [11] deals with Focal adhesion kinase 1 (Homo sapiens) (UniProt Q05397). In words: small-molecule microarray binders of FAK, primary screen, biochemical, 635/667 nm fluorescence, BSA, DTT (AID 1130).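 Further: composite of spot emission at 667 nm and signal to noise over triplicate slides.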 The note with it: PTK2 binding, 635 nm fluorescence, higher = more signal.
Experiment [12] has as its system Fibrinogen (Alexa647-labelled). Put plainly: fibrinogen binders on compound microarrays, profiling panel, artefact control for SMM control-protein annotation, biochemical, small-molecule microarray, 635/667 nm fluorescence (AID 1131).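 Further: z-score merges 667 nm fluorescence with per-spot signal-to-noise over triplicate slides.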 The following applies: fibrinogen-A647 binding fluorescence, higher = more signal.
Experiment [13] addresses Follistatin (Homo sapiens) (UniProt P19883). In words: follistatin binders on small-molecule microarrays, primary screen, biochemical, small-molecule microarray, 635/667 nm fluorescence (AID 1132). The following applies: FST binding, 635 nm fluorescence, higher = more signal.
For experiment [14], the target named is Fibroblast growth factor 2 (Homo sapiens) (UniProt P09038). Put plainly: FGF2 binders on small-molecule microarrays, primary screen, biochemical, small-molecule microarray, 635/667 nm fluorescence (AID 1133). The note with it: small-molecule microarray binding, FGF2, fluorescence 635/667; higher = more signal.
A short description of experiment [15]: mitochondrial membrane potential change in A549 cells, profiling panel, cell-based, JC-1 fluorescence, basal, 24 h, 100 nL (AID 1138).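 Further: A549 lung adenocarcinoma cells under basal conditions with no added stimulus; test concentration not given here.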 The following applies: higher = more signal.
The test system of the next experiment is Lefty1. In words: Lefty1 binders on small-molecule microarrays, primary screen, biochemical, small-molecule microarray, 635/667 nm fluorescence (AID 1139). The note with it: small-molecule microarray binding, fluorescence 635/667; higher = more signal.
The test system of experiment [16] is wheat germ agglutinin (Triticum aestivum), Alexa647-labelled. In words: wheat germ agglutinin binders on compound microarrays, profiling panel, artefact control for SMM control-protein annotation, biochemical, small-molecule microarray, 635/667 nm fluorescence (AID 1140).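 Further: score merges 667 nm feature emission with signal to noise over triplicate slides.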 The following applies: WGA-A647 binding, 635 nm fluorescence, higher = more signal.
Experiment [17] addresses Luciferin 4-monooxygenase (Photinus pyralis) (UniProt P08659). Put plainly: firefly luciferase enzyme inhibitors, primary screen, biochemical, luminescence, purified enzyme, 2006 set (AID 1141).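 Further: cell-free assay with purified firefly luciferase at 100 ng per well in PBS; test concentration not given here.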 The note with it: SteadyGlo luminescence, 30 min, higher = more signal, called active from +8 up or from −8 down.

Molecules are shown by their SMILES. Activity calls are given as the source filed them.

Chain of Follistatin (Homo sapiens) (P19883 whole entry, looked up): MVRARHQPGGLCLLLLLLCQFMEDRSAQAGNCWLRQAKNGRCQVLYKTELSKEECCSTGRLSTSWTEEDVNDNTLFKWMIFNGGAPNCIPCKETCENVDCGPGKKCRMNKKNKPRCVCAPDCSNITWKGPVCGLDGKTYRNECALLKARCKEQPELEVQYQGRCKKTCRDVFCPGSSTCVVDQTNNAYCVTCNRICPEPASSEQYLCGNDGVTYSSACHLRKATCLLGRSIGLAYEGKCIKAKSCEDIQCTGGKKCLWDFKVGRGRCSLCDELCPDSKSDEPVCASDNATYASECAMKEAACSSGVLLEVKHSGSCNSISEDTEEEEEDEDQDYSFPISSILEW
Chain of Focal adhesion kinase 1 (Homo sapiens) (Q05397 whole entry, looked up): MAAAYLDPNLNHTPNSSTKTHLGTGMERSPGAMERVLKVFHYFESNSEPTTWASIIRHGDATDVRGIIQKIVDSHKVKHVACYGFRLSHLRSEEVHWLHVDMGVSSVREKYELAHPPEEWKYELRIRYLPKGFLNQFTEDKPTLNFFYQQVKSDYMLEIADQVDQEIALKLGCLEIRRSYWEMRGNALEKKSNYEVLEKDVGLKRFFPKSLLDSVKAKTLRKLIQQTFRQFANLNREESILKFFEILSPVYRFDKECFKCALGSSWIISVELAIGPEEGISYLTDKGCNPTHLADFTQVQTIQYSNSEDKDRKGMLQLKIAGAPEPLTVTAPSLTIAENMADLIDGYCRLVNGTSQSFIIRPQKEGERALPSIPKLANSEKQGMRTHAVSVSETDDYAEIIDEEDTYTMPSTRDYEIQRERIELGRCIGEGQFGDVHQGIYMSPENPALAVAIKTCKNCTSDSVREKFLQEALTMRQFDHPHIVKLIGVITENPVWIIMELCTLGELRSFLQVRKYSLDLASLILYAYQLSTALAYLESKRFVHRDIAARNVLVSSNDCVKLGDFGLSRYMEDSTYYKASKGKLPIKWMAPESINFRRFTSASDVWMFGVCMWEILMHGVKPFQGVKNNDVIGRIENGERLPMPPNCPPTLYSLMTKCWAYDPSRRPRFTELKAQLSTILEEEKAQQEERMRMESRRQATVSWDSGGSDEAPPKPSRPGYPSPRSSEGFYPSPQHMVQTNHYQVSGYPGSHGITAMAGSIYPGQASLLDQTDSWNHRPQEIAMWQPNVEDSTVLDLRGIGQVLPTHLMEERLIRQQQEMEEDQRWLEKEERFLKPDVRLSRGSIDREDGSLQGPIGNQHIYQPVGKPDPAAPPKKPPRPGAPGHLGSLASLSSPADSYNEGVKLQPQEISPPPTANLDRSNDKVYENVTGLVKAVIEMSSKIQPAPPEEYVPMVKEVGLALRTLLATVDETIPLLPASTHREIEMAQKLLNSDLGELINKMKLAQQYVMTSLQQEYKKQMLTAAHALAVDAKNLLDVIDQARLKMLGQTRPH
Chain of Concanavalin-A (Canavalia ensiformis) (P02866 whole entry, looked up): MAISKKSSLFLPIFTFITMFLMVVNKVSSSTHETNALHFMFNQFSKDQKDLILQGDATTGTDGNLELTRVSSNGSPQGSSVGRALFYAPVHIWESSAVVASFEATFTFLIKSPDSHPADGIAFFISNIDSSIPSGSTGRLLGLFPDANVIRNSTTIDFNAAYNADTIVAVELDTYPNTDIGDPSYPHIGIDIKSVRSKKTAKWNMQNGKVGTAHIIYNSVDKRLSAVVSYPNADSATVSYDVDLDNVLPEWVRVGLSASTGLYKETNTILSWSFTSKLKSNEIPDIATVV
Chain of Albumin (Bos taurus) (P02769 whole entry, looked up): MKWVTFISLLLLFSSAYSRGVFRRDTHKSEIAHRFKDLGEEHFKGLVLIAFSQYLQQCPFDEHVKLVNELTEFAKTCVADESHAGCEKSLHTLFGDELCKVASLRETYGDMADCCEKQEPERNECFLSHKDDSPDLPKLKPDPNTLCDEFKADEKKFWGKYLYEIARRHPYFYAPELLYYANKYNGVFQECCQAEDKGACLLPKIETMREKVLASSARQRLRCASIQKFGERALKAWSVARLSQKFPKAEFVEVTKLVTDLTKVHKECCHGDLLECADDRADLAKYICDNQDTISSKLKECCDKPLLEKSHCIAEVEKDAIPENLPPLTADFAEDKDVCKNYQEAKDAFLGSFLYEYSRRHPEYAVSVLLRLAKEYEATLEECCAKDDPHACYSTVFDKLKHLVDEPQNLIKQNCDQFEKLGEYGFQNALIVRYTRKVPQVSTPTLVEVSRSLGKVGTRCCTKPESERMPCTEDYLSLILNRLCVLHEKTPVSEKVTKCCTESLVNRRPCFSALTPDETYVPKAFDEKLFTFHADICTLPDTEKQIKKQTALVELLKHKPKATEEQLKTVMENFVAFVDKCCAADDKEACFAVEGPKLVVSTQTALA
Chain of Fibroblast growth factor 2 (Homo sapiens) (P09038 whole entry, looked up): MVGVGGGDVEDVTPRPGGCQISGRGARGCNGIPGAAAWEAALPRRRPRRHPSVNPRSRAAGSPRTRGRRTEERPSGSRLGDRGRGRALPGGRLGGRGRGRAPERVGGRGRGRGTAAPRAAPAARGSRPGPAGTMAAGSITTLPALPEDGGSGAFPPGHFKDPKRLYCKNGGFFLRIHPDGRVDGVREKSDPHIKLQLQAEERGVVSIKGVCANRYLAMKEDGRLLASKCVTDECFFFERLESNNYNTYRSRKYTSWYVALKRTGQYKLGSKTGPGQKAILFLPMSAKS
Chain of Luciferin 4-monooxygenase (Photinus pyralis) (P08659 whole entry, looked up): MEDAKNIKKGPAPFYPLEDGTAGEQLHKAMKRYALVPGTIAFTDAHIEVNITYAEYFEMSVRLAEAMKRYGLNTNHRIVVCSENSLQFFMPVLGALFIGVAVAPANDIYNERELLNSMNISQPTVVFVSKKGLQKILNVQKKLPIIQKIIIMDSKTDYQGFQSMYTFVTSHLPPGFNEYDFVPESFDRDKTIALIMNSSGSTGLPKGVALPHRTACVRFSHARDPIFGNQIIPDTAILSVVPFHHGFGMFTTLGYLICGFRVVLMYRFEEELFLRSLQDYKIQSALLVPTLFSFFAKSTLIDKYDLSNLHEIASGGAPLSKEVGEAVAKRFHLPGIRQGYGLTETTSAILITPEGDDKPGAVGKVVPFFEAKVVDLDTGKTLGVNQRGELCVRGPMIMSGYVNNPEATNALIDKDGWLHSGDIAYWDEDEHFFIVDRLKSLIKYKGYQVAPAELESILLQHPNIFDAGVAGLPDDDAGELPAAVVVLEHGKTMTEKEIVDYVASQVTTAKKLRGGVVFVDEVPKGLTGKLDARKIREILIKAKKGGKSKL

Regarding `O=C1OCC=C[C@H]2OC34C=CCN(CCN5CCOCC5)C(=O)[C@H]3N(CCO)C(=O)[C@@H]4[C@@H]12` (stereo not given in full), the composite z-score is -0.263 with Albumin (Bos taurus); -0.0221 in experiment [2]; -0.208 in [3]; 0.764 in experiment [4]; -0.214 in experiment [5]; -0.194 in experiment [6]. The composite z-score is 0.457 in the experiment with Sam68 (KHDRBS1); 0.0881 in experiment [7]; 0.575 in experiment [8]; 0.15 in [9]; -0.204 in experiment [10]; -0.133 in [11]. The composite z-score in [12] was 0.368; in [13] it was 0.597; in [14], -0.219; in the experiment with Lefty1, 1.41; in experiment [16], 0.0315. The composite Z-score in experiment [1] was 0.198 (inactive). For the same molecule, the figures for the z-score in experiment [15] and in experiment [17] were 0.587 and -0.602 (inactive), respectively.
On to `COc1ccc([Si](C)(C)[C@@H]2[C@@H](CC(=O)N3Cc4ccccc4C[C@H]3CO)O[C@]3(C(=O)N(Cc4cccc(N5CCC5=O)c4)c4ccccc43)[C@H]2C)cc1`, for which the composite z-score is -0.147 with Albumin (Bos taurus); 0.16 in experiment [2]; -0.117 in experiment [3]; 0.283 in experiment [4]; 1.15 in [5]; 0.0905 in experiment [6]. The composite z-score in the experiment on Sam68 (KHDRBS1) worked out at 1.22; in [7], 0.711; in [8], 0.961; in [9] it was 0.887; in [10], 1.12; in experiment [11], 0.366. For the same molecule, the composite z-score in experiment [12] stood at 0.357; in experiment [13], 1.22; in [14], 1.01; in the experiment on Lefty1, 1.02; in experiment [16] it was 0.696. Further, in experiment [1], the composite Z-score is 0.3 (inactive). Besides, the z-score is -0.256 in experiment [15] and -0.106 (inactive) in [17].
Regarding `COc1cc2c(cc1O)C(c1cccs1)N(Cc1ccc([N+](=O)[O-])o1)CC2` (stereo not given), the composite z-score with Albumin (Bos taurus) amounted to 0.878; in experiment [2], 0.029; in [3], 0.12; in experiment [4], 0.876; in [5] it was 1.35; in [6], 1.08. Moreover, the composite z-score was 0.0376 in the experiment with Sam68 (KHDRBS1); -0.57 in experiment [7]; 0.364 in experiment [8]; 0.737 in experiment [9]; 0.182 in experiment [10]; 0.215 in experiment [11]. The composite z-score in [12] was 0.979; in experiment [13], 0.257; in [14], 0.478; with Lefty1 it was -0.795; in experiment [16], 0.839. Also, the composite Z-score in experiment [1] is 3.03 (inactive). Besides, the z-score in experiment [15] was 2.32; in experiment [17] it was -2.26 (inactive).
For the molecule `O=C1C2C=CC(C(O)c3ccc(-c4ccccc4)s3)N(Nc3ccccc3)C2C(=O)N1c1ccccc1` (stereo not given), the composite z-score in the experiment with Albumin (Bos taurus) came out at 0.931; in experiment [2] it was 0.24; in experiment [3] it was 0.0554; in experiment [4], 0.591; in experiment [5] it was 2.82; in [6], 0.103. Further, the composite z-score in the experiment with Sam68 (KHDRBS1) turned out to be 1.31; in [7], 0.0135; in [8] it was 0.963; in experiment [9], 2.17; in experiment [10], 1.25; in experiment [11], 0.473. The composite z-score in experiment [12] is 0.974; in experiment [13], 0.899; in [14], -0.413; in the experiment on Lefty1, -0.28; in [16] it was 0.807. Also, in [1], the composite Z-score was -0.375 (inactive). Also, the z-score is 0.267 in experiment [15] and 0.192 (inactive) in experiment [17].
In the case of `O=C(NCCN1CCOCC1)[C@@H]1c2ccccc2C(=O)N(Cc2cc(C(F)(F)F)cc(C(F)(F)F)c2)[C@H]1c1ccc(CO)cc1`, the composite z-score in the experiment with Albumin (Bos taurus) is -0.32; in experiment [2], -0.292; in experiment [3], -0.101; in experiment [4], 0.699; in [5], 1.61; in experiment [6], 0.501. Moreover, the composite z-score is 0.687 in the experiment with Sam68 (KHDRBS1); -1.67 in [7]; 0.412 in experiment [8]; 0.537 in experiment [9]; -0.137 in experiment [10]; 0.31 in experiment [11]. In addition, the composite z-score in experiment [12] is -0.487; in [13], -0.48; in [14], -0.879; in the experiment with Lefty1 it was -0.75; in experiment [16], 0.4. Also, the composite Z-score in experiment [1] was -0.253 (inactive). Besides, the figures for the z-score in [15] and in [17] were 2.57 and -0.372 (inactive), respectively.
As to `CCCCCN1CC=CC23O[C@@H]4C=CCOC(=O)[C@@H]4[C@H]2C(=O)N(C(C)CO)[C@@H]3C1=O` (stereo not given in full), the composite z-score with Albumin (Bos taurus) was 0.755; in experiment [2], -0.403; in [3] it was -0.12; in experiment [4], 0.863; in experiment [5], -0.284; in experiment [6] it was -0.0739. The composite z-score with Sam68 (KHDRBS1) is -1.22; in experiment [7], -0.811; in experiment [8], -0.54; in experiment [9], -0.396; in experiment [10], -0.669; in experiment [11], 0.174. Besides, the composite z-score in [12] was -0.235; in [13], -1.12; in experiment [14], -0.495; in the experiment with Lefty1 it was -1.23; in experiment [16] it was -0.383. In [1], the composite Z-score was -0.294 (inactive). For the same molecule, the z-score in experiment [15] is -0.197; in [17] it was 0.101 (inactive).
